Reference: the supplement of paper PMC12350171
Structures can show the parent of a compound that is named as a salt. Unmarked numbers belong to inactive results.

Legend:
Settings in all cases: 20 µM
[1] = tested on: Salmonella enterica typhimurium; assay: growth AUC normalised to DMSO control (fraction of control); higher = less growth inhibition, active = hit call of the paper
Method in brief: (§1)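 Hemin and NAD were added to the medium for Haemophilus parainfluenzae. All pathogens, after two anaerobic passages, were inoculated at a starting OD578 of 0.01 into pre-reduced mGAM plates with 20 μM compound and 1% DMSO under breathable seals, and OD578 was read hourly for 24 h in three biological replicates. AUC of each growth curve was obtained with the trapezoidal rule up to the exponential-to-stationary transition and normalised to DMSO controls from the same plate.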

Shigella flexneri = assay: as above
Method in brief: as §1

Vibrio cholerae = assay: as above
Method in brief: as §1

[2] = tested on: Yersinia pseudotuberculosis; assay: as above
Method in brief: as §1

P. vulgatus RND KO = assay: growth AUC normalised to DMSO control (median) (fraction of control); higher = less growth inhibition, active = hit call of the paper
Method in brief: (§2)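 Anaerobic growth was tracked hourly at OD578 for 24 h in 96-well plates of mGAM seeded at OD578 0.01 with each approved-drug library compound at 20 μM and 1% DMSO. Strains had first been passaged twice overnight without oxygen. Three biological replicates were run. The reported median is the area under the curve, calculated by the trapezoidal rule on curves truncated at entry into stationary phase and normalised to vehicle wells on the same plate.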

P. vulgatus WT = assay: as above
Method in brief: as §2

[3] = tested on: S. enterica typhimurium WT; assay: as above
Method in brief: as §2

[4] = tested on: S. enterica typhimurium tolC KO; assay: as above
Method in brief: as §2
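Throughout, for growth AUC normalised to DMSO control (median): active when median AUC fell below 0.1.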

Row | Structure (SMILES) | growth AUC normalised to DMSO control [1] | growth AUC normalised to DMSO control (Shigella flexneri) | growth AUC normalised to DMSO control (Vibrio cholerae) | growth AUC normalised to DMSO control [2] | growth AUC normalised to DMSO control (P. vulgatus RND KO) | growth AUC normalised to DMSO control (P. vulgatus WT) | growth AUC normalised to DMSO control [3] | growth AUC normalised to DMSO control [4]
1 | CN(C)CCC(c1ccccc1)c1ccccn1 (stereo not given) [Pheniramine maleate] | 0.996 | 1.04 | 0.997 | 1.01 | 1.01 | 1.02 | 0.999 | 1.01
2 | CCCc1nc2c(C)cc(-c3nc4ccccc4n3C)cc2n1Cc1ccc(-c2ccccc2C(=O)O)cc1 [Telmisartan] | 1 | 1.02 | 1.02 | 1.01 | 0.852 | 0.897 | 0.996 | 0.995
3 | CC[C@@H]1C(=O)OC[C@@H]1Cc1cncn1C [Pilocarpine nitrate] | 0.995 | 1 | 0.998 | 1.04 | 0.982 | 0.998 | 1 | 1
4 | CC(C)(C)C(=O)OCOC(=O)[C@@H]1N2C(=O)[C@@H](NC(=O)[C@H](N)c3ccccc3)[C@H]2SC1(C)C [Pivampicillin] | 0.97 | 1.01 | 0.987 | 0.818 (active) | 1.01 | 1.02 | 0.993 | 1
5 | OCc1cc(C(O)CNCCCCCCOCCCCc2ccccc2)ccc1O (stereo not given) [Salmeterol] | 0.997 | 0.995 | 1 | 0.959 | 0.977 | 0.962 | 0.995 | 0.946
6 | CN(CCOc1ccc(CC2SC(=O)NC2=O)cc1)c1ccccn1 (stereo not given) [Rosiglitazone hydrochloride] | 1.02 | 1.08 | 1.01 | 0.975 | 1.06 | 1.04 | 1.02 | 0.993
7 | Cc1ccc(-c2ncc(Cl)cc2-c2ccc(S(C)(=O)=O)cc2)cn1 [Etoricoxib] | 1.01 | 1.03 | 1.03 | 0.989 | 1.01 | 1.03 | 0.972 | 0.978
8 | Nc1ccc(C(=O)NCC(=O)O)cc1 [Aminohippuric acid] | 1.03 | 0.989 | 0.998 | 0.997 | 0.992 | 1.01 | 1.01 | 0.999
9 | NC[C@H]1O[C@H](O[C@H]2[C@H](O)[C@@H](O[C@H]3O[C@H](CO)[C@@H](O)[C@H](N)[C@H]3O)[C@H](N)C[C@@H]2N)[C@H](N)C[C@@H]1O [Tobramycin] | 0.888 (active) | 0.794 (active) | 0.97 | 0.107 (active) | 1.03 | 1.05 | 0.969 | 0.995
10 | CC1(C)S[C@@H]2[C@H](NC(=O)Cc3ccccc3)C(=O)N2[C@H]1C(=O)O [Benzylpenicillin sodium] | 0.0129 (active) | 0.9 | 0.136 (active) | 0.101 (active) | 0.0105 (active) | 0.00991 (active) | 0.0318 (active) | 0.0065 (active)
11 | CNC1(C)C2CCC(C2)C1(C)C (stereo not given) [Mecamylamine hydrochloride] | 1.02 | 1 | 0.976 | 1.02 | 1.09 | 1.09 | 1.02 | 1.02
12 | CC(C)Cn1cnc2c(N)nc3ccccc3c21 [Imiquimod] | 1.02 | 1.05 | 1.06 | 1.01 | 0.986 | 0.951 | 0.997 | 0.994
13 | CCCCNC(=O)NS(=O)(=O)c1ccc(C)cc1 [Tolbutamide] | 1.01 | 0.995 | 0.956 | 0.998 | 1.02 | 1.04 | 0.996 | 1
14 | CC(C(=O)O)c1ccc(C(=O)c2ccccc2)s1 (stereo not given) [Tiaprofenic acid] | 1 | 1.01 | 0.978 | 1.01 | 1.02 | 1.05 | 1 | 0.992
15 | CCN(CC)CCCC(C)Nc1c2ccc(Cl)cc2nc2ccc(OC)cc12 (stereo not given) [Quinacrine dihydrochloride hydrate] | 0.957 | 0.933 | 1.04 | 0.996 | 1.01 | 0.986 | 0.99 | 0.978
16 | CC(C)NC[C@H](O)COc1ccc(CC(N)=O)cc1 [(S,-) Atenolol] | 0.988 | 0.972 | 0.996 | 1.02 | 0.985 | 0.963 | 0.987 | 0.989
17 | O=C(O)COC(=O)Cc1ccccc1Nc1c(Cl)cccc1Cl [Aceclofenac] | 0.995 | 0.979 | 0.979 | 0.999 | 0.995 | 0.983 | 1.01 | 0.998
18 | CC(C(=O)O)c1ccc(-c2ccccc2)c(F)c1 (stereo not given) [Flurbiprofen] | 0.986 | 0.98 | 0.96 | 0.985 | 0.994 | 0.991 | 0.995 | 0.977
19 | Cc1cc(C2CCCCC2)n(O)c(=O)c1 [Ciclopirox ethanolamine] | 1.01 | 0.997 | 0.969 | 0.995 | 1.02 | 0.999 | 1.02 | 0.952
20 | CN(C)CC/C=C1\c2ccccc2CSc2ccccc21 [Dosulepin hydrochloride] | 0.992 | 0.995 | 0.952 | 0.998 | 1.03 | 1.02 | 0.996 | 0.942
21 | CCCOc1cc(N)ccc1C(=O)OCCN(CC)CC [Propoxycaine hydrochloride] | 1.02 | 1.04 | 1.07 | 1.02 | 1.01 | 1.05 | 0.997 | 0.996
22 | CN(C)CC/C=C1/c2ccccc2Sc2ccc(Cl)cc21 [Chlorprothixene hydrochloride] | 0.997 | 0.988 | 0.817 (active) | 0.996 | 0.904 | 0.887 | 0.999 | 0.912
23 | CCOc1ccccc1OC(c1ccccc1)C1CNCCO1 (stereo not given) [Reboxetine mesylate] | 0.991 | 0.986 | 1.01 | 0.995 | 1.01 | 1.01 | 1 | 0.988
24 | CC(=O)OCC(=O)[C@@]1(O)[C@H](C)C[C@H]2[C@@H]3CCC4=CC(=O)C=C[C@]4(C)[C@@]3(F)[C@@H](O)C[C@@]21C [Dexamethasone acetate] | 1 | 1 | 1 | 0.999 | 0.993 | 1.02 | 1.01 | 0.998
25 | CN(C)CCC=C1c2ccccc2CCc2ccccc21 [Amitryptiline hydrochloride] | 0.997 | 0.999 | 0.905 | 1.01 | 0.993 | 0.959 | 0.998 | 0.97
26 | COCCc1ccc(OCC(O)CNC(C)C)cc1 (stereo not drawn) [Metoprolol-(+)-tartrate salt] | 0.996 | 0.977 | 0.998 | 0.996 | 1.01 | 1.03 | 1 | 1.01
27 | COc1c(N2CCNC(C)C2)c(F)cc2c(=O)c(C(=O)O)cn(C3CC3)c12 (stereo not given) [Gatifloxacin] | 0.0102 (active) | 0.0167 (active) | 0.0355 (active) | 0.0287 (active) | 0.0163 (active) | 0.0109 (active) | 0.0104 (active) | 0.0044 (active)
28 | CC[C@@H](CO)NCCN[C@@H](CC)CO [Ethambutol dihydrochloride] | 0.943 | 0.976 | 1 | 1.01 | 1.01 | 0.998 | 1 | 0.989
29 | CC(N)CCCC(C)(C)O (stereo not given) [Heptaminol hydrochloride] | 1 | 0.999 | 0.986 | 0.997 | 1.01 | 1.05 | 1.01 | 0.996
30 | CC(C)COCC(CN(Cc1ccccc1)c1ccccc1)N1CCCC1 (stereo not given) [Bepridil hydrochloride] | 1 | 0.965 | 0.875 | 1.02 | 0.996 | 0.982 | 0.986 | 0.906
